A488 autofl – qHTS Assay for Spectroscopic Profiling in A488 Spectral Region | compound autofluorescence, A488 spectral region, dye equivalency; Compound Type: qHTS ECL - MLSMR | max dye equivalency, M | AID 591, 2007 | 59,000 compounds, 0.1% hits
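Compound autofluorescence was read in 100 mM Tris pH 8.0 after 15 min at room temperature, ex 480 nm/em 540 nm. Intensities were converted to A488 dye-equivalent concentration using an on-plate six-point A488 standard curve.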
Rhodamine fluor – qHTS Assay for Spectroscopic Profiling in Rhodamine Spectral Region; Rhodamine-region fluorescence, 547/598 nm, Tris buffer; hits give high values; max dye-equivalent concentration, M; 59,000 compounds, 0.05% hits; AID 594, 2007; in the data active = max dye-equivalent concentration above about 11 nM; inconclusive = between about 1.1 nM and that limit
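Intrinsic compound fluorescence, ex 547 / em 598 nm, CCD imager. Tris 100 mM pH 8.0; 15 min RT. Output = rhodamine dye-equivalent concentration at each compound concentration.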
Resorufin autofl – qHTS Assay for Spectroscopic Profiling in Resorufin Spectral Region; Compound fluorescence, resorufin region 547/598 nm, buffer; hits give high values; max dye-equivalent concentration, M; 59,000 compounds, 0.04% hits
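Intrinsic fluorescence profiled in the resorufin window (ex 547 nm, em 598 nm) after 15 min at room temperature in pH 8.0 Tris buffer (100 mM); responses normalized against a six-point resorufin standard series as dye-equivalent concentration.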
A647 autofl – qHTS Assay for Spectroscopic Profiling in A647 Spectral Region; max dye-equivalent concentration, M; 59,000 tested, under 10 active; Compound fluorescence, A647 channel (570/671 nm), Tris buffer;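 note: values scaled relative to a standard on each plate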
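Compound fluorescence was measured in 100 mM Tris buffer, pH 8.0, after 15 min at room temperature, using 570 nm excitation and 671 nm emission filters. Signal was normalized to a per-plate Alexa 647 standard curve and expressed as dye-equivalent concentration at each compound concentration.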
Texas Red fluor – qHTS Assay for Spectroscopic Profiling in Texas Red Spectral Region. Compound fluorescence, Texas Red channel, 547/618 nm; hits give high values. AID 587, 2007. 59,000 compounds, 0.06% hits. max dye-equivalent concentration, M; in the data active = max dye-equivalent concentration above about 10 nM; inconclusive = between about 1.1 nM and that limit
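Spectral interference profiling: each compound concentration's relative fluorescence, read with a 547 nm excitation and 618 nm emission filter pair, was normalized to a per-plate Texas Red standard curve.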
Fluorescein fluor – qHTS Assay for Spectroscopic Profiling in Fluorescein Spectral Region; Compound autofluorescence, 480/540 nm, fluorescein-equivalent; hits give high values; max fluorescein-equivalent concentration, M; 59,000 compounds, 0.91% hits; AID 593, 2007; in the data active = max fluorescein-equivalent concentration above about 10 nM; inconclusive = between about 1.1 nM and that limit
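First, buffer (100 mM Tris, pH 8.0) dispensed; second, compounds and fluorescein standards pinned in; third, 15 min room-temperature incubation; finally, imaging at ex 480 nm/em 540 nm. Fluorescence normalized against the six-point fluorescein curve.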
Starred values were filed as active, the others as inactive; i = inactive; ? = inconclusive; ! = not active in a repeat. Shown are actives, neighbours in structure and some others; about 0.96% of the full set was active somewhere. Unless noted, the rule behind the calls is not given here.

SMILES | A488 autofl | Rhodamine fluor | Resorufin autofl | A647 autofl | Texas Red fluor | Fluorescein fluor
CC1(C)S[C@@H]2[C@H](NC(=O)COc3ccccc3)C(=O)N2[C@H]1C(=O)O (tested in a mixture with another compound) | i | i | i | 2.88e-08 | i | 1.92e-08M*
O=S(=O)(Nc1nc2ccccc2[nH]1)c1ccc(Cl)cc1 | i | i | i | 5.77e-08 | i | i
CC1(C)c2ccccc2N2CC(=O)NC21/C=C/c1ccco1 (stereo not drawn) | i | i | i | 1e-09 | i | ?
COc1ccc(CNc2ncncc2-c2cccc(NS(C)(=O)=O)c2)c(OC)c1 | i | i | i | 2.03e-08 | i | ?
CCOC(=O)C(C(=O)OCC)c1cc(Br)c2noc3c2c1C(=O)c1ccccc1-3 | 1.25e-08M* | i | i | 5.6e-09 | i | 2.56e-07M*
CCNc1ncc2nc(-c3cn(C)c4ccccc34)c(=O)n(Cc3cccc(OC)c3)c2n1 | i | i | i | 1.4e-09 | i | i
N#Cc1cccc(-c2nc3cnc(Oc4cccc(Cl)c4)nc3n(C3CC3)c2=O)c1 | i | i | i | 1e-09 | i | i
Cc1noc(C)c1-c1ccc2ncnc(N(C)Cc3ccco3)c2c1 | i | i | i | 3.5e-09 | i | i
COc1cccc(NS(=O)(=O)c2ccc(S(=O)(=O)N3CCOCC3)cc2)c1 | i | i | i | 4.6e-09 | i | 1.08e-08M*
C=C1C[C@@]23C[C@]1(O)CC[C@@H]2[C@]12C=C[C@@H](O)[C@](C)(C(=O)O1)[C@H]2[C@H]3C(=O)O | i | i | i | 1e-09 | i | ?
Cc1oc(C)c2c(=O)ccc3c(c12)OC(N)=C(C#N)C3c1ccccc1 (stereo not drawn) | i | i | i | 1e-09 | i | 1.11e-08M*
CCN1C(=O)/C(=C2\C=Cc3ccccc3N2CC)OC1=S | 3.81e-08M* | 2.19e-08M* | 2.16e-08M* | 1.08e-08 | ? | 8.02e-07M*
CN1C(C(=O)Nc2ccccn2)=C(O)c2ccccc2S1(=O)=O | i | i | i | 4.2e-08 | i | 1.22e-08M*!
COc1ccccc1CNc1ncnc2ccc(-c3ccccc3OC)cc12 | i | i | i | 6.2e-09 | i | i
Cc1ccc(S(=O)(=O)N2CCC(C(=O)Nc3nnc(C4CCCC4)s3)CC2)cc1 | i | i | i | 1.1e-09 | i | 1.19e-08M*
N#CC(C(=O)NC1CC1)c1nc2ccccc2nc1N1CCCC1 (stereo not drawn) | ? | i | i | 8.2e-09 | ? | 1.79e-07M*
O=S(=O)(Nc1nc2ccccc2[nH]1)c1ccccc1 | i | i | i | 7.5e-09 | i | 2.16e-08M*
CCC[C@@H]1O[C@@H]2C[C@@H]3[C@@H]4CCC5=CC(=O)C=C[C@@]5(C)[C@H]4[C@H](O)C[C@@]3(C)[C@@]2(C(=O)CO)O1 | i | i | i | 1.4e-09 | ? | i
CCOc1cccc(C2C(C(=O)c3ccc(C)o3)=C(O)C(=O)N2c2nccs2)c1 (stereo not drawn) | ? | i | i | 1e-09 | i | 4.33e-08M*
CN1CCc2c(sc3c2C(=O)NC(c2cccs2)N3)C1 (stereo not drawn) | i | i | i | 3.29e-08 | ? | 1.81e-08M*
O=[n+]1c2c(n([O-])c3cc(F)c(N4CCCC4)cc31)CCC2 | ? | ? | ? | 1.18e-08 | ? | 1.71e-07M*
CCSC1=NC(=O)/C(=C2/C=Cc3ccccc3N2CC)S1 | i | i | i | 7.5e-09 | i | ?
CO[C@@H]1/C=C\O[C@]2(C)Oc3c(C)c(O)c4c(O)c(c(/C=N\N5CCN(C)CC5)c(O)c4c3C2=O)NC(=O)/C(C)=C\C=C/[C@H](C)[C@H](O)[C@H](C)[C@H](O)[C@H](C)[C@H](OC(C)=O)[C@@H]1C | i | i | i | 1e-09 | i | i
CC1(NC[C@@H](O)COc2cccc3[nH]ccc23)CCC(C(C)(C)NC(=O)CBr)CC1 (stereo partly drawn) | i | i | i | 6.7e-09 | i | ?
COc1cc2c(cc1OC)CN(C(=O)CSc1nc(N)c(C#N)cc1C#N)CC2 | i | i | i | 1.5e-09 | ? | 1.89e-08M*
SMILES | A488 autofl | Rhodamine fluor | Resorufin autofl | A647 autofl | Texas Red fluor | Fluorescein fluor
Cc1nnc(SCc2ccccc2)n1N | i | i | i | 2.95e-08 | i | i
CC(=O)Nc1nc2n(n1)C(c1ccc(F)cc1)C=C(c1ccccc1)N2 (stereo not drawn) | i | i | i | 4.14e-08 | i | 1.4e-08M*
CCn1nc(C)c(/C=C2\CCCC3=C2OC(N)=C(C#N)C3c2c(C)nn(CC)c2C)c1C (stereo not drawn) | i | i | i | 1e-09 | i | 2.42e-08M*
Cc1nc2cnc(N3CCN(C)CC3)nc2n(CCc2ccccc2)c1=O | i | i | i | 1e-09 | i | i
Cc1ccc(Cn2c(=N)c(C(=O)NCc3ccco3)cc3c(=O)n4ccccc4nc32)cc1 | i | i | i | 1.7e-08 | i | ?
CN(C)c1ncc2nc(-c3ccc(F)cc3)c(=O)n(C[C@H]3CCCO3)c2n1 | i | i | i | 1e-09 | i | i
CC1CC=C2C(C#N)=C(N)C(C#N)(C#N)C(c3cccs3)C2C1 (stereo not drawn) | i | i | i | 2.37e-08 | i | 2.66e-08M*
O=S(=O)(NC1CCCCCC1)c1cccc2cccnc12 | i | i | i | 4.9e-09 | i | i
CCOC(=O)c1sc(NC(=O)CSc2n[nH]c(-c3ccccc3)n2)c(C#N)c1C | i | i | i | 1.15e-08 | i | ?
CN1CCC(OC(=O)COc2ccc(C(C)(C)C)cc2)CC1 | ? | i | i | 1e-09 | i | 2.99e-08M*
COc1ccc(-n2c(=O)c(CCc3ccccc3)nc3cnc(N4CCN(C)CC4)nc32)cc1 | i | i | i | 1e-09 | i | 1.22e-08M*
COc1ccc(-c2ccc(-c3noc(-c4ccccc4OC)n3)c(OC)n2)cc1 | ? | i | i | 1e-09 | i | 2.76e-08M*
CO[C@@]12C[C@@H](COC(=O)c3cncc(Br)c3)CN(C)[C@H]1Cc1cn(C)c3cccc2c13 | i | i | i | 1e-09 | i | 2.53e-08M*!
CCOc1ccc(C2C(C#N)=C(N)SC(N)=C2C#N)cc1OC | i | i | i | 3.78e-08 | i | ?
CCNc1ncc2nc(-c3cccs3)c(=O)n(Cc3cccc(OC)c3)c2n1 | i | i | i | 2.85e-08 | i | ?
Nc1c(C(=O)Nc2ccccc2)sc2nc(-c3ccco3)ccc12 | i | i | i | 6.2e-09 | ? | 1.64e-08M*
CN(C)S(=O)(=O)N1CCc2ccccc21 | i | i | i | 4.1e-09 | i | i
CN1CCN(Cc2nc3cccc4c3c([n+]2[O-])-c2ccccc2-4)CC1 | i | i | i | 1e-09 | i | 1.4e-08M*
CCCn1nc(-c2ccccc2)c2nc3ccccc3nc21 | 1.12e-08M* | i | i | 3.55e-08 | i | 2.01e-07M*

Source: PubChem
